{"source": "PubChem BioAssay (Tox21)", "note": "Inconclusive results are not listed. Activity calls are given as the source filed them. Calls come from the whole dose curve; as a rule, active = well fitted activation curve with a large enough effect; inconclusive = small, poorly fitted or top-dose-only effect; inactive = flat fitted curve, though single readings scatter. % is set by controls: 0 for no effect and ±100 for the full control effect.", "data": [{"test": "qHTS assay to identify small molecule phospholipidosis (PLD) inducers (AID 1259344)", "details": "HepG2 phospholipidosis, LipidTOX Red imaging, 24 h; series mostly up to 38.3 µM; PLD induction: at the top concentration", "method_in_brief": "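Accumulated phospholipid, stained red by LipidTOX during 24 h compound treatment of HepG2 cells at 37 C, is quantified from images as pit number and intensity, normalised per cell using Hoechst-stained nuclei.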", "values": [{"molecule": "CC(C)c1ncc([N+](=O)[O-])n1C", "PLD induction": "-1.05% (inactive)"}, {"molecule": "CC(CNC(=O)c1cccnc1)NC(=O)c1cccnc1", "note": "(stereo not drawn)", "PLD induction": "-0.161% (inactive)"}, {"molecule": "CC(=O)Nc1ccc(OC(C)=O)cc1", "PLD induction": "-0.15% (inactive)"}, {"molecule": "CC(=O)OCC(=O)[C@@]1(O)CC[C@H]2[C@@H]3CCC4=CC(=O)CC[C@]4(C)C3=CC[C@@]21C", "PLD induction": "-0.152% (inactive)"}, {"molecule": "CCC1OC(=O)C[C@@H](O)[C@H](C)[C@@H](O[C@@H]2O[C@H](C)C[C@H](N(C)C)[C@H]2O)[C@@H](CC=O)C[C@@H](C)C(=O)/C=C/[C@]2(C)OC2C1C", "note": "(stereo partly drawn)", "Potency": "inactive"}, {"molecule": "C[C@@H]1O[C@@H](OC[C@H]2O[C@@H](Oc3c(-c4ccc(OCCO)c(OCCO)c4)oc4cc(OCCO)cc(O)c4c3=O)[C@H](O)[C@@H](O)[C@@H]2O)[C@H](O)[C@H](O)[C@H]1O", "PLD induction": "0.559% (inactive)"}, {"molecule": "CC[C@H]1OC(=O)C[C@@H](O)[C@H](C)[C@@H](O[C@@H]2O[C@H](C)[C@@H](O)[C@H](N(C)C)[C@H]2O)[C@@H](CCN2C[C@H](C)C[C@H](C)C2)C[C@@H](C)C(=O)/C=C/C(C)=C/[C@@H]1CO[C@@H]1O[C@H](C)[C@@H](O)[C@@H](OC)[C@H]1OC", "PLD induction": "0.424% (inactive)"}, {"molecule": "CC(C)(O/N=C(\\C(=O)N[C@@H]1C(=O)N2C(C(=O)[O-])=C(C[n+]3ccccc3)CS[C@H]12)c1csc(N)n1)C(=O)O", "PLD induction": "-0.632% [at 15.5 µM] (inactive)"}, {"molecule": "CC[C@@]1([C@@H]2O[C@@H]([C@H]3O[C@@](O)(CO)[C@H](C)C[C@@H]3C)C[C@@H]2C)CC[C@H]([C@]2(C)CC[C@]3(C[C@H](O)[C@@H](C)[C@@H]([C@@H](C)[C@@H](OC)[C@H](C)C(=O)O)O3)O2)O1", "note": "(stereo in doubt)", "Potency": "inactive"}, {"molecule": "CS(=O)(=O)c1ccc([C@@H](O)[C@@H](COC(=O)CN)NC(=O)C(Cl)Cl)cc1", "PLD induction": "0.141% (inactive)"}, {"molecule": "O=C1c2ccccc2-c2n[nH]c3cccc1c23", "PLD induction": "-0.308% (inactive)"}, {"molecule": "NCC(O)CC(=O)O", "note": "(stereo not drawn)", "PLD induction": "0.204% (inactive)"}, {"molecule": "CCC(=O)OC(OP(=O)(CCCCc1ccccc1)CC(=O)N1C[C@H](C2CCCCC2)C[C@H]1C(=O)O)C(C)C", "note": "(stereo partly drawn)", "PLD induction": "-0.0484% (inactive)"}, {"molecule": "NC(=S)NS(=O)(=O)c1ccc(N)cc1", "PLD induction": "-0.138% (inactive)"}, {"molecule": "CCCOC(=O)c1ccccc1O", "PLD induction": "-0.293% (inactive)"}, {"molecule": "CO/N=C(\\C(=O)N[C@@H]1C(=O)N2C(C(=O)O)=C(C[N+]3(C)CCCC3)CS[C@H]12)c1csc(N)n1", "PLD induction": "0.0622% (inactive)"}, {"molecule": "CC(C)(C)C(=O)OCC(=O)[C@H]1CC[C@H]2[C@@H]3CCC4=CC(=O)CC[C@]4(C)[C@H]3CC[C@]12C", "PLD induction": "-0.848% (inactive)"}, {"molecule": "CN[C@H](CC(C)C)C(=O)N[C@H]1C(=O)N[C@@H](CC(N)=O)C(=O)N[C@H]2C(=O)N[C@H]3C(=O)N[C@H](C(=O)N[C@@H](C(=O)O)c4cc(O)cc(O)c4-c4cc3ccc4O)[C@H](O)c3ccc(c(Cl)c3)Oc3cc2cc(c3O[C@@H]2O[C@H](CO)[C@@H](O)[C@H](O)[C@H]2O[C@H]2C[C@](C)(N)C(O)[C@H](C)O2)Oc2ccc(cc2Cl)[C@H]1O", "note": "(stereo partly drawn)", "Potency": "inactive"}, {"molecule": "CCOC(=O)COc1ccc2c(=O)cc(-c3ccccc3)oc2c1", "Potency": "inactive"}, {"molecule": "CC(=O)O[C@H]1C[C@@H]2CC[C@@H]3[C@H](CC[C@@]4(C)[C@H]3C[C@H]([N+]3(C)CCCCC3)[C@@H]4OC(C)=O)[C@@]2(C)C[C@@H]1[N+]1(C)CCCCC1", "PLD induction": "-0.982% (inactive)"}, {"molecule": "COC(=O)C(CN)c1c[nH]c2ccc(OC)cc12", "note": "(stereo not drawn)", "PLD induction": "-0.964% (inactive)"}, {"molecule": "C=CC1=C(C(=O)O)N2C(=O)[C@@H](NC(=O)/C(=N\\O)c3csc(N)n3)[C@H]2SC1", "note": "(stereo in doubt)", "Potency": "inactive"}, {"molecule": "N[C@@H](Cc1ccc(O)c(O)c1)C(=O)O", "PLD induction": "8.4% (inactive)"}, {"molecule": "FC(F)(F)C(F)(F)C(F)(F)C(F)(F)C(F)(F)F", "PLD induction": "0.286% (inactive)"}, {"molecule": "CCCCCCCCCC(=O)NO", "Potency": "inactive"}, {"molecule": "CCN(CC)CCNC(=O)c1ccc(NS(C)(=O)=O)cc1", "PLD induction": "-0.241% [at 7.66 µM] (inactive)"}, {"molecule": "NC(N)=NCCCCN=C(N)N", "PLD induction": "-6.42% (inactive)"}, {"molecule": "O=C1[O][Bi][O]c2ccccc21", "PLD induction": "-0.561% (inactive)"}, {"molecule": "O.O.O.O.O.O.O.O=S(=O)([O-])[O-].[Co+2]", "PLD induction": "-1.76% (inactive)"}, {"molecule": "CCN1\\C(=C/C=C/C=C/c2sc3ccccc3[n+]2CC)Sc2ccccc21", "Potency": "inactive"}, {"molecule": "Cc1ncc(C[n+]2csc(CCO)c2C)c(N)n1", "PLD induction": "-0.398% [at 15.5 µM] (inactive)"}, {"molecule": "CO/N=C(\\C(=O)N[C@@H]1C(=O)N2C(C(=O)O)=C(COC(C)=O)CS[C@H]12)c1csc(N)n1", "note": "(stereo in doubt)", "PLD induction": "-0.456% (inactive)"}, {"molecule": "NC[C@@H]1CC[C@@H](N)[C@@H](O[C@H]2[C@H](O)[C@@H](O[C@H]3O[C@H](CO)[C@@H](O)[C@H](N)[C@H]3O)[C@H](N)C[C@@H]2N)O1", "PLD induction": "-1.59% (inactive)"}]}]}
